These results are taken from ChEMBL document CHEMBL4513216, “Probing the Open Global Health Chemical Diversity Library for Multistage-Active Starting Points for Next-Generation Antimalarials” (ACS Infect Dis, 2020).

About 8,600 (12%) of roughly 69,000 compounds showed an effect of 50% or more. The sample holds strong results, similar compounds and a random draw of the others, so the mix is not that of the screen.

The subject of this test is Plasmodium berghei. Nature of the test: Screen against P. berghei liver stage (PbLuc), transformed with Luciferase, at 10uM. Type of test: functional, HepG2. Conditions: tested at 10 uM.
On to `Cc1cnc(CN2CCCC2c2noc(C(C)C)n2)cn1` (stereo not given), for which the INHIBITION is on record as 9.54%.
The same measure for `COc1cccc(CC2(C(=O)O)CCN(c3ccc(Cl)cn3)CC2)c1`: 30.8%; for `CCN(C)S(=O)(=O)NC(C)c1cnc(N(C)C2CCCCC2)nc1C` (stereo not given): 63.1%; for `O=C(Cn1ncc2ccccc21)Nc1ccnn1CC1CCOC1` (stereo not given): 36.5%.
As to `CN(C)CCOc1cccc(CN2CCCC3(C2)CN(C)C(=O)O3)c1` (stereo not given), the INHIBITION is recorded as 20.9%.
With `O=C1[C@@H]2CC[C@@H](CN(C3CCOCC3)C2)N1Cc1cscn1` the figure was 33%.
The same measure for `Cc1cc(C(F)(F)F)nn1C(C)C(=O)Nc1ccc(Cl)cn1` (stereo not given): 47.4%; for `NC(=O)C1CCCN1Cc1cccc(NC(=O)c2ccc(Cl)cc2F)c1` (stereo not given): 44%; for `COc1cn(CC(N)=O)c(CSc2nccc(C)n2)cc1=O`: 64.3%.
On to `CC(C)n1nc2c(cc1=O)CN(c1ncnc3ccsc13)CC2`, for which the INHIBITION amounted to 86.8%.
Consider `Cc1cccc(CN2CCC3(CCCN(C(=O)c4ccoc4)C3)C2=O)n1` (stereo not given), for which the INHIBITION is reported as -3.52%.
`Cn1cc(CN2CC[C@H]3OCC[C@@H](C(=O)NC4CCCC4)[C@@H]3C2)cn1`: the INHIBITION is recorded as 10%.
The same measure for `CCCN1CCC(NC(=O)NCCc2nc(CC)c(C)s2)CC1`: 26.8%.
With `CN(Cc1cscn1)Cc1cc2c(cc1Br)OCO2` the figure was 31.9%; with `CC(=O)N1CCCn2nc(CNC(=O)N3CCCCC3)cc2C1`, 14.3%; with `CC(C)c1nc(CN(C)Cc2cnc(N3CCOCC3)nc2)no1`, 74.7%.
The same measure for `CC(=O)Nc1cc(C(C)(C)C)sc1C#N`: -52.4%.
On to `CS(=O)(=O)N1CCCCC12CCN(c1nncs1)CC2`, for which the INHIBITION is 55.5%.
With `Cc1ccc2c(n1)N(CCN(C)C)CCN(C(=O)c1cscn1)C2`, the INHIBITION was determined as 38.1%.
The same measure for `CC1=Nc2c(c(=O)[nH]n2C(C)C)C(c2ccc3ncccc3c2)S1` (stereo not given): 80%; for `Cc1ccc(NCCCNc2nccc(-c3cn(C)nc3C)n2)nc1`: 51.2%; for `Cc1[nH]c2ccc(C(=O)N3C[C@@H](O)[C@H](N4CCOCC4)C3)cc2c1C`: -29.8%.
The same measure for `COCCNC(=O)NCc1ccc(-n2ccc(C(F)(F)F)n2)cc1`: -42.1%.
For the compound `CCCc1nc(CN(CC)Cc2ccc(O)c(C(=O)O)c2)no1`, the INHIBITION is 14.3%.
The same measure for `Cc1nc2c(c(NC(C)C)n1)CCN(Cc1cccnc1)CC2`: 49.7%; for `CCCOc1cc(CNC(=O)Nc2cccc(C(C)=O)c2)ccn1`: 16.6%; for `N#Cc1cccc(CN2CCO[C@@H]3CNC[C@@H]32)c1`: 16.9%.
With `Cc1ccsc1-c1nccn1CCN1CCCOC1=O` the figure was 20.8%; with `O=C(c1ccc[nH]1)N1CCc2ccc(S(=O)(=O)N3CCOCC3)cc2C1`, 6.99%; with `Cc1ccc2nc(C)cc(NCCNS(=O)(=O)c3cn(C)nc3C)c2c1`, 55.5%.
Regarding `COc1cccc(C(=O)NCC(c2cccn2C)N2CCCC2)c1OC` (stereo not given), the INHIBITION amounted to 75.6%.
As to `O=C(O)c1ccc(S(=O)(=O)Nc2ccccc2CC(F)(F)F)c(F)c1`, the INHIBITION worked out at 53.3%.
With `N#CCCN(C(=O)CCc1cscn1)c1ccc2c(c1)OCCO2` the figure was -7.46%; with `CNCCCNc1nc(C2CCCC2)nc2c1cnn2C`, 37.1%; with `O=C(NCc1cn2c(n1)CN(Cc1cccc(F)c1)CC2)C1CCC1`, -14.4%.
For `CN(C)c1ccc(CNCc2cnc(N3CCOCC3)nc2)cn1`, the INHIBITION was found to be 12.6%.
In the case of `CC(=O)NCC(=O)N1CCn2cc(CN3CCN(C)CC3)nc2C1`, the INHIBITION was determined as 43.5%.
The same measure for `c1cnc(Nc2ccc(C3CCCCN3)cn2)cn1` (stereo not given): -15.1%.
With `Cn1cc(CN2CC[C@H]3OCC[C@@H](C(=O)Nc4cnccn4)[C@@H]3C2)cn1` the figure was 38.5%; with `Cn1c(CCN2CCN(CCc3ccccc3)CC2)nc2ccccc21`, 49.9%; with `COc1cccc2c(=O)n(Cc3cccnc3)cnc12`, -20%.
Regarding `CC(=O)Nc1ccc(CN2C[C@@H]3CC[C@H]2CN(c2ncccn2)C3)cc1`, the INHIBITION is given as -8%.
Consider `COc1cc(C2(C(=O)NC3CCN(C4CC4)CC3)CC2)ccc1C`, for which the INHIBITION is reported as 51.5%.
The same measure for `O=C(c1ccco1)N1CCC(n2nc(-c3ccco3)ccc2=O)CC1`: -8.12%; for `CN(C)Cc1cc(=O)n2c(n1)CN(Cc1ccco1)CCC2`: 26.5%.
With `Cc1ccc2nc(C3CCCN(CC(C)C)C3)nc(O)c2c1` (stereo not given) the figure was 13.5%; with `c1cnc(Nc2ccc(C3CCCCN3Cc3ccncc3)cn2)nc1` (stereo not given), 23.3%; with `c1coc(-c2noc(CN3CCc4cncnc4C3)n2)c1`, 26.43%.
With `NC(=O)CN1CC(c2nc(C3CC3)no2)C1` the figure was 19.8%; with `COc1cccc(CCNC(=O)c2ccc(=O)n(C)c2)c1`, 24.2%; with `CS(=O)(=O)c1ccc(NC(=O)NC2(c3ccccc3)CCC2)cc1`, 36.7%.
As for `CCc1nc(C)sc1CN1CC[C@](O)(CC)[C@H](O)C1`, the INHIBITION is -31.7%.
The same measure for `CCc1nc(CN2CCN(C(=O)c3cncnc3CC)CC2)cs1`: -86.365%; for `O=C(c1cnccn1)N1CCN(c2ccnc3ccsc23)CC1`: -7.46%; for `Nc1nccnc1C1CN(Cc2ccc(OCC(=O)O)cc2)CCO1` (stereo not given): -22.5%.
The same measure for `CC(C)c1cccc(S(=O)(=O)NCCCN2CCC(O)CC2)c1`: 62.3%.
Consider `CCOc1ccc(C(=O)Nc2c(C)nc3scc(C)n3c2=O)cc1`, for which the INHIBITION is 5.58%.
The same measure for `O=C(NCCc1cccnc1)Nc1cc(C(F)(F)F)c[nH]c1=O`: -12.6%; for `CN(Cc1cccnc1)C1CC2(CCN(C(=O)c3cscn3)CC2)C1`: -18.5%; for `Cc1cc(C)c(CNC(=O)NCC2Cc3ccccc3O2)c(=O)[nH]1` (stereo not given): 73.1%.
With `CN1CCC(N(C)C[C@H]2CC[C@@H](Cc3ccc4c(cnn4C)c3)O2)CC1` the figure was 14.9%.
As for `Cc1nc(N2CCCC2)ncc1-c1cc(O)nc(NCC2CCCO2)n1` (stereo not given), the INHIBITION is listed as -29.6%.
The same measure for `Cc1ccsc1CNC(=O)N(C)Cc1cnn(C)c1`: -14.86%; for `Cn1cccc1C(=O)N1CCC2(CCN(C(=O)c3cccnc3)C2)CC1`: 37.6%.
With `Cc1nc(SCC(=O)Nc2ccc(C(N)=O)cc2)c(C#N)c(C)c1C` the figure was 48.7%; with `Cc1ccccc1CC1(C(=O)O)CCCN(c2ncnc3[nH]ccc23)C1` (stereo not given), 25.5%; with `O=C(c1ccc2ccccc2n1)N1CCC2(CCN2c2ncccn2)C1` (stereo not given), -47%.
The same measure for `O=C([C@H]1CCCO1)N1CCC2(CC1)CNCc1ccccc12`: 17.2%; for `COCc1nc2ncc3c(=O)n(-c4cccc(OC)c4)ccc3n2n1`: 16.1%.
For `CSCC(C)N(C)S(=O)(=O)c1ccc(Cl)cc1C#N` (stereo not given), the INHIBITION is on record as 50.8%.
The same measure for `COCCN1CCC12CCN(C(=O)c1ccc3[nH]ccc3c1)C2` (stereo not given): 27.6%.
With `CCC(C)[C@H](N)c1nnc(SCC(=O)Nc2ccc(C)cc2C)o1` (stereo not given in full) the figure was 40.4%; with `O=C(c1cccc(-c2ccc(F)cc2)c1)N1CCCC(O)(CO)CC1` (stereo not given), -122%; with `CCn1nc2c(cc1=O)CN(CC(=O)Nc1nccs1)CC2`, 18.2%.
The same measure for `Cc1nn(C)cc1C(=O)N1CCCn2nc(CN3CC[C@H](F)C3)cc2C1`: 38.5%.
For `O=C(O)c1ccc(C2CCCN(Cc3ccc(-c4cc[nH]n4)o3)C2)cc1` (stereo not given), the INHIBITION is -10.4%.
With `CC(C)n1nnc2c(sc3nc(N4CCOCC4)c4c(c32)CCC4)c1=O` the figure was 28.6%; with `Cc1cc(C)nc(N2CCC(C(=O)Nc3n[nH]c(C(C)C)n3)CC2)n1`, 24.7%; with `Cc1cnc(C(=O)N2CCC3(CC2)CN(c2ccccn2)CCO3)cn1`, 56.7%.
Consider `CNC(=O)C1(CCCc2ccccn2)CN(Cc2scnc2C)C1`, for which the INHIBITION is 30.4%.
The same measure for `COc1ccc(-c2csc3c2c(N)nc(=O)n3CCCN(C)C)cc1`: 60.1%; for `Cc1csc(C2NC3(CCCC3)C(=O)N2CC2CC2)n1` (stereo not given): 43.5%; for `COCC[C@]1(O)CCN(CC(=O)NCc2ccccc2C)C[C@H]1C`: 46.3%.
The same measure for `Cc1cnn(CCNCC(O)c2ccc(S(C)(=O)=O)cc2)c1` (stereo not given): 12.6%; for `COc1c(NC(=O)N(C)CCOc2ccccc2)c(C)nn1C`: -24.6%.
With `Cc1ccc(C(NC(=O)C2CC2)c2cccc(S(C)(=O)=O)c2)cc1` (stereo not given) the figure was 52.5%; with `Cc1[nH]c2ccccc2c1-c1ccnc(N[C@@H](C)CO)n1`, 85.7%; with `N#Cc1ccc(CNC(=O)NCCC(=O)NC2CCCC2)c(F)c1`, 17.1%.
`CN(C(=O)c1ccccc1N(C)S(C)(=O)=O)c1ccc(C(C)(C)C)cc1`: the INHIBITION was 31.2%.
With `Cc1ccccc1CN(Cc1ccncc1)CC(C)C` the figure was 21.5%; with `CCOCCCC(=O)Nc1cc(C(N)=O)ccc1N1CCCCC1`, 72.1%.
On to `COCCN1CCC(NCc2cccnc2)C1` (stereo not given), for which the INHIBITION is -27.3%.
With `CC(C)c1noc(CN(Cc2ccccc2F)C2CC2)n1` the figure was 16.8%.
For `O=C(CN1CCOc2ccccc2C1)NCc1cc2n(n1)CCCNC2`, the INHIBITION was 12.9%.
The same measure for `CCN1CCO[C@@H]2CN(S(=O)(=O)c3cccs3)CC[C@@H]2C1`: 15.6%; for `CCSc1ncc(-c2cc(C3CC3)nc(N)c2C#N)cn1`: 52.8%.
With `Cn1cc(CN2CC[C@H]3OCC[C@@H](C(=O)NCc4ccco4)[C@@H]3C2)cn1` the figure was 5.96%; with `CN(C)c1ccc(C2CC(=O)Nc3c2cnn3Cc2ccco2)cc1` (stereo not given), 1.45%; with `Cn1cc(CN2CCCC23CCN(C(=O)c2ccncc2)CC3)cn1`, 36.4%.
Consider `Cc1ccc(CN2CCOC3(COCCN(S(C)(=O)=O)C3)C2)s1` (stereo not given), for which the INHIBITION turned out to be 11.4%.
With `CN1CCOC(CNCC(=O)NCCCc2ccccc2)C1` (stereo not given) the figure was -17.8%; with `c1cncc(CN2CCO[C@@H]3CN(Cc4ccoc4)CC[C@@H]3C2)c1`, 50.9%; with `Cc1nnsc1CNC(=O)c1ccc2c(c1)nc(N1CCOCC1)n2C`, -24.6%.
With `O=C(O)c1c[nH]c2cc(NS(=O)(=O)c3cc(F)ccc3Cl)ccc12` the figure was -31.8%; with `Fc1ccccc1-c1nnn(CCCc2nn[nH]n2)n1`, 78.8%.
